Among all 16,000 compounds or so, about 5,700 (36%) were called active. Another 24% or so got no clear call; they are omitted. Calls follow the shape of the dose curve; as a rule, active = well fitted curve in the direction sought with a large enough effect; inconclusive = small, poorly fitted or top-dose-only effect, or effect the other way; inactive = no such curve, though single readings can be large or run the other way. Some of the results follow.
Each compound was assayed against Cytochrome P450 1A2 (Homo sapiens) (UniProt P05177) (assay: Cytochrome panel assay with activity outcomes). Details: recombinant CYP, pro-luciferin dealkylation, luminescence, p450-cyp1a2; series mostly up to 57.1 µM.
% is scaled to controls: 0 for no effect and ±100 for the full control effect.

Sequence of Cytochrome P450 1A2 (Homo sapiens) (P05177 whole entry, looked up): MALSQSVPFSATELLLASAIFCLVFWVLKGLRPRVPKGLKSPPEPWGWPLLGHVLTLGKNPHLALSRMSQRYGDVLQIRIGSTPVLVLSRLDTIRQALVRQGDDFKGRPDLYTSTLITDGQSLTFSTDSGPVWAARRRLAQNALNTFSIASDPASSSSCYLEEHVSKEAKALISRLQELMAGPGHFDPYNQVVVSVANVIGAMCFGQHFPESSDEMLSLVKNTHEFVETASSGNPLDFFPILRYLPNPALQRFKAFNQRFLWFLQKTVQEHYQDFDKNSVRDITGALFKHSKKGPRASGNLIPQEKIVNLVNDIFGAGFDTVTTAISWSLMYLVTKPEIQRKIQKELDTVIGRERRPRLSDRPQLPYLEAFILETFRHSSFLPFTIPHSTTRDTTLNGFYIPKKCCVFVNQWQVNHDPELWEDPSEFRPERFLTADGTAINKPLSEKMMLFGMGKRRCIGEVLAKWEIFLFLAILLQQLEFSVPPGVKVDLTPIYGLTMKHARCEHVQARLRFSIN

Row | SMILES | AC50 | activity, negative = inhibition
1 | CC(=O)N[C@H]1[C@@H](O[C@@H](C)C(=O)O)[C@H](O)[C@H](CO)O[C@@H]1O | inactive | 
2 | CC(=O)OC[C@@H]1O[C@H](CCON=C(C)C)C=C[C@@H]1OC(C)=O |  | 4.98% [at 11.4 µM] (inactive)
3 | Nn1nnc2ccccc21 | 12600 nM (active) | 
4 | O=C(NCc1ccco1)c1ccc2c(=O)n(-c3ccccc3)c(=S)[nH]c2c1 | inactive | 
5 | N=C(N)SCCN | inactive | 
6 | O=P(O)(CCc1ccccc1)C(O)c1ccccc1 (stereo not given) | inactive | 
7 | Oc1c([C@H](Nc2ccccn2)c2ccccc2)ccc2cccnc12 |  | -21.9% [at 2.29 µM] (inactive)
8 | CC(C)=CCC/C(C)=C/CO/N=C1/[C@H]2O[C@@H]2[C@@H](O)[C@H]2[C@H]1CCn1c(=O)n(-c3ccccc3)c(=O)n12 |  | 3.05% [at 11.4 µM] (inactive)
9 | Cc1cc(-c2ccccc2)[nH]c(=O)c1S(=O)(=O)c1ccc(Cl)cc1 | inactive | 
10 | CCCC1CCC(c2ccc(C(N)=O)cc2)CC1 (stereo not given) | inactive | 
11 | CCC(C(=O)N1CCOCC1)n1c(C(=O)OC)cc2occc21 (stereo not given) | inactive | 
12 | Cc1ccc(-n2nc(C)c3c2OC(N)=C(C#N)C3c2ccco2)cc1 (stereo not given) | 8910 nM (active) | 
13 | Cc1cnc(CNc2ncnc3ccc(-c4ccccc4Cl)cc23)cn1 | 6310 nM (active) | 
14 | CCN(CC)c1ncnc2c1sc1nc(C)cc(C)c12 | 1410 nM (active) | 
15 | CC(C)c1cccc2nc3c(c([Si](C)(C)C)c12)Cn1c-3cccc1=O | 15800 nM (active) | 
16 | CC1(C)CCC(NC(=O)[C@H](N)CCC(=O)O)CC1 | inactive | 
17 | N[C@H](C(=O)O)[C@H](N)C(=O)O |  | -13.3% [at 11.4 µM] (inactive)
18 | CN1CCN(NC(=O)c2ccccc2F)CC1 | inactive | 
19 | C/C(=C\C(=O)c1ccc(Br)cc1)NCc1ccc2c(c1)OCO2 | 1410 nM (active) | 
20 | COCCn1c(=O)c(-c2cccs2)nc2cnc(Oc3ccccc3)nc21 | 2000 nM (active) | 

Row | SMILES | AC50 | activity, negative = inhibition
21 | Br/C(=N\Nc1nn[nH]n1)c1ccncc1 |  | -5.24% [at 11.4 µM] (inactive)
22 | c1ccc(CNc2ncncc2-c2cccnc2)cc1 | 2510 nM (active) | 
23 | CCCCCc1nc2c(=O)[nH]c3ccccc3c2o1 | 398 nM (active) | 
24 | CN1CCCN(C)C1c1cc([N+](=O)[O-])ccc1O |  | -14.3% [at 11.4 µM] (inactive)
25 | C[C@H]1NC(=O)NC1=O | inactive | 
26 | c1ccc(C2=NN[C@@H]3c4ccccc4-c4ccccc4N3C2)cc1 | 200 nM (active) | 
27 | O=S(=O)(O)c1ccc(-c2nnc(-c3ccccn3)nc2-c2ccc(S(=O)(=O)O)o2)o1 |  | -8.46% [at 11.4 µM] (inactive)
28 | CC(C)NC[C@H](O)COc1cccc2ccccc12 | 200 nM (active) | 
29 | COc1ccccc1/C=C/C(=O)c1ccc(Cl)cc1 | 3550 nM (active) | 
30 | O=C(Nc1cccn2ncnc12)c1ccc(Cl)cc1Cl | inactive | 
31 | CC(C)NCC[C@@H](O)c1cc2ccccc2o1 |  | -2.1% [at 2.29 µM] (inactive)
32 | N#Cc1cccc(-c2nccc(NCc3cccs3)n2)c1 | 251 nM (active) | 
33 | Cc1ccc(S(=O)(=O)NC(=O)NN2C[C@H]3CCC[C@@H]3C2)cc1 |  | -0.685% [at 25.6 µM] (inactive)
34 | CC(=O)SC[C@@H](Cc1ccccc1)C(=O)NCC(=O)OCc1ccccc1 | 2510 nM (active) | 
35 | Cc1ccc2nc(N/N=C\c3cccc(C)n3)cc(C)c2c1 | 631 nM (active) | 
36 | O=C1[C@H]2[C@H]3[C@H](O)[C@H](O)C/C(=N/OC[C@@H](O)COCc4ccco4)[C@@H]3CC[C@@H]2C(=O)N1C[C@@H]1CCCO1 |  | 6.9% [at 11.4 µM] (inactive)
37 | NCc1ccc(C(=O)O)cc1 |  | -4.79% [at 2.29 µM] (inactive)
38 | N#Cc1ccc(C(=O)Nc2ccc(N3CCN(C(=O)c4ccco4)CC3)cc2)c(F)c1 | inactive | 
39 | O=C(Nc1ccccc1)OCc1cc(-c2ccc(Cl)cc2)on1 | 562 nM (active) | 
40 | COc1ccccc1N1CCN(CCCCNS(=O)(=O)c2cccc3c(N(C)C)cccc23)CC1 | inactive | 

Row | SMILES | AC50 | activity, negative = inhibition
41 | COC(=O)c1ccc(Oc2coc3cc(OCc4cnn(-c5ccccc5)c4)ccc3c2=O)cc1 | inactive | 
42 | O=c1oc(-c2ccco2)nc2c1cnn2-c1ccccc1 | 2000 nM (active) | 
43 | CS(=O)(=O)N1CCC2(CCN(C(c3ccccc3)c3ccccc3)CC2)CC1 | inactive | 
44 | Cc1cnc(CNc2nc(-c3ccccc3C)nc3ccccc23)cn1 | 3160 nM (active) | 
45 | C#C[C@]1(O)CC[C@@H]2[C@H]3CCC4=Cc5oncc5C[C@]4(C)[C@@H]3CC[C@@]21C | 10000 nM (active) | 
46 | COC(=O)C1CC1C(NC(=O)[C@H]1CCCCN1)c1ccccc1 (stereo not given in full) | inactive | 
47 | COC(=O)C/C=C\[C@H](C)[C@@H](OC)c1ccccc1Br |  | -0.474% [at 11.4 µM] (inactive)
48 | Clc1ccc(CO[C@@H](Cn2ccnc2)c2ccc(Cl)cc2Cl)cc1 | 100 nM (active) | 
49 | N#Cc1nc(-c2ccc(F)cc2)oc1N1CCCC1 | 178 nM (active) | 
50 | COc1ccccc1-c1nnc(SCc2nc3ccccc3s2)n1C | 14100 nM (active) | 
51 | O=C(NNC(=O)c1ccccc1O)c1ccc(Cl)cc1 | inactive | 
52 | Cc1ccc(/C=N\NC(=O)c2cc(OCC(F)(F)F)ccc2OCC(F)(F)F)cc1 | inactive | 
53 | Cc1cccc(CNc2ncncc2-c2cccnc2)c1 | 794 nM (active) | 
54 | COc1ccccc1CN1CCC2(CC1)CCN(S(C)(=O)=O)CC2 | inactive | 
55 | Cc1oc2c(C)c(O)ccc2c(=O)c1-c1ccc2ccccc2n1 | 2240 nM (active) | 
56 | NCCSCCC(=O)O |  | -2.89% [at 11.4 µM] (inactive)
57 | Cc1cc(C)nc(NC(=O)/C=C/c2ccc(Cl)cc2Cl)c1 | 3160 nM (active) | 
58 | CCC1(C)CC(CCNS(=O)(=O)c2ccc(C)cc2)(c2ccc(C)cc2)CCO1 (stereo not given) | inactive | 
59 | CS(=O)(=O)N1CCC2(CC1)CN(C(=O)Nc1cccc(C#N)c1)C2 | inactive | 
60 | COC(=O)[C@@H]1C[C@H]1[C@@H](NC(=O)c1cc(C)on1)c1ccccc1 | 20000 nM (active) | 

Reference: PubChem BioAssay AID1851 (National Center for Advancing Translational Sciences (NCATS), 2009)
